Reference: ChEMBL document CHEMBL4513149, “CO-ADD screening of MMV (CH) - MMV compounds” (2021)
Entries with a potency or affinity are not part of this list.

These compounds were tested on Staphylococcus aureus. Details: Concentration 20 uM; ASSAY_TEST Inhibition of Bacterial Growth; detection method Absorption (OD600); MEDIA CAMHB; plate type 384well; NBS; CORNING #3640; time 18 hr.
For `CC1=NN(c2nc3ccccc3s2)C(=O)C1Cc1cccc2ccccc12` (stereo not given), the Inhibition was 69.16%.
With `COC(=O)c1c(NC(=O)c2cc3ccccc3oc2=O)sc2c1CCN(Cc1ccccc1)C2` the Inhibition was 19.04%.
Work on `COc1cccc(OC)c1C(=O)Nc1ccc(Cl)c(-c2nc3ccccc3s2)c1` yielded an Inhibition of 3.55%.
For `O=C(Nc1ccc(F)c(-c2nc3cc(-c4ccccc4)cnc3[nH]2)c1)N1CCCC1`, the Inhibition was 13.16%.
Work on `Cc1ccc(-c2cc(C(=O)Nc3cccnc3)c3cc(Br)ccc3n2)cc1` yielded an Inhibition of 16.17%.
`CCNC(=O)C(C)Nc1nc(-c2cccnc2)nc2sc(C)c(C)c12` (stereo not given) was tested, and the Inhibition was 4.74%.
`CCN(CC)CCCN1CCN(C(=O)c2cccc(-c3noc(C(F)(F)F)n3)c2)CC1` showed an Inhibition of -0.71%.
`CC(=O)N(CCN(C(=O)c1ccc(F)cc1)c1ccccc1)c1ccccc1` gave an Inhibition of 12.64%.
Work on `CCOC(=O)c1c(NC(=O)c2c(F)c(F)c(F)c(F)c2F)sc(C(N)=O)c1C` yielded an Inhibition of 12.42%.
Compound `COc1ccc(N(CCc2cccc(C)n2)C(C)=O)cc1` has an Inhibition of 18.62%.
`Cc1nc(-c2ccccn2)nc(NCCc2ccc(S(C)(=O)=O)cc2)c1Cl` showed an Inhibition of 4.78%.
`CCc1nc2ccccc2n1CC(O)COc1cc(C)ccc1Cl` (stereo not given) gave an Inhibition of 11.53%.
`COc1ccc(Nc2ccccc2NC(=O)c2ccc(O)nc2)cc1` showed an Inhibition of 8.88%.
In the case of `O=C(NC1=NCCS1)c1sc2cc(F)ccc2c1Cl`, the Inhibition is reported as 2.69%.
`CN(C)CCNC(=O)N1CCCN(c2ncnc3cc(-c4ccccc4)sc23)CC1` was tested, and the Inhibition was 13.78%.
For `Clc1cccc(CO[C@H]2CCc3ccccc3[C@@H]2n2ccnn2)c1`, the Inhibition was -0.96%.
With `CN1CCC(c2cc(-c3ccncc3)c(-c3ccc(F)cc3)[nH]2)CC1` the Inhibition was -0.65%.
With `Clc1ccc(CN2CCN(C3=NCCN3)CC2)cc1Cl` the Inhibition was 14.27%.
Compound `COc1cc(-c2cc(-c3ccc(S(C)(=O)=O)cc3)cnc2N)ccc1O` has an Inhibition of 12.87%.
Compound `CCOc1ccc(-c2nc(NC(=O)CS(=O)(=O)c3ccccc3)sc2C)cc1` has an Inhibition of 3.82%.
`CC(=O)Nc1ccc(NC(=O)c2cc(-c3cc(Cl)ccc3O)n[nH]2)cc1` was tested, and the Inhibition was 5.62%.
`Brc1c(-c2ccc3c(c2)OCO3)nc2ncccn12` gave an Inhibition of 14.85%.
Compound `COc1cc(CN2CCC3(C=Cc4ccccc43)CC2)cc2c1OCO2` has an Inhibition of -1.3%.
`Cl.O[C@@H](c1cc(C(F)(F)F)nc2c(C(F)(F)F)cccc12)[C@H]1CCCCN1` showed an Inhibition of 45.36%.
`O=C(NC1CC1)c1ccc(CSCc2ccccc2Cl)o1` showed an Inhibition of 11.19%.
`OCCc1ccc(Nc2nccc(-c3nnc4ccccn34)n2)cc1` was tested, and the Inhibition was 21.71%.
For `Cc1c[nH]c(CCNC(=O)c2cc(-c3ccc(Cl)cc3)cs2)n1`, the Inhibition was 25.33%.
With `CC(C)(C)c1cc(C(=O)N2CCN(c3nccnc3C#N)CC2)n(Cc2ccccc2)n1` the Inhibition was 20.75%.
Work on `COc1ccc(S(=O)(=O)Nc2ccc(CN3CCN(C(=O)c4cccc(C#N)c4)CC3)cc2)cc1` yielded an Inhibition of 1.42%.
Compound `COCC(C)NC(=O)CSc1ncnc2sc(-c3ccccc3)cc12` (stereo not given) has an Inhibition of 19.45%.
`Cc1cccc(-c2nc(Nc3ccncn3)c3sccc3n2)n1` was tested, and the Inhibition was 21.43%.
Compound `O=C(NC1CC1)c1ccc(N2CCOc3ccc(Cl)cc32)s1` has an Inhibition of 18.01%.
Work on `CS(=O)(=O)N1CCC(Cn2nc(Cc3cccc4ccccc34)c3c(N)ncnc32)CC1` yielded an Inhibition of 11.53%.
`CC(C)n1ncc2c(C(=O)NCC(c3cccs3)N3CCOCC3)cc(-c3ccccc3)nc21` (stereo not given) showed an Inhibition of 11.85%.
Work on `CCC(Sc1nc2ccccc2o1)C(=O)Nc1nccs1` (stereo not given) yielded an Inhibition of 18.2%.
